High-throughput results deposited in PubChem by several laboratories.
CYP2C19 inh: human CYP2C19 inhibition; P33261; CYP2C19 Supersomes, luciferin-H EGE luminescence, 30 min; inhibition, % at 5 µM; 96,000 compounds, 21% hits; AID 778;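 active = CYP2C19 inhibition above a set limit at 5 µM in the primary screen, cut at about 50% in these data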;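 note: plate controls were negative control wells for no effect and 2.5 mM tranylcypromine positive control for full effect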
Measles CPE: protection of cells from measles virus; Measles virus-infected cells, CPE protection, absorbance; protection (pct of control), % at 4 µM; 140,000 compounds, 1.5% hits; in the data active = protection mostly above about 24%, no sharp cut-off; inactive = mostly below about 26%
CYP2C9 act: activators of human CYP2C9. P11712. activation factor at 5 µM. 96,000 compounds, 1.4% hits. recombinant CYP2C9, luciferin-H conversion, luminescence; stronger effect = higher value; factor 1 = untreated enzyme, 0 = blocked;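 active = activation factor of 2 or more for CYP2C9 at a 5 µM dose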;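 note: 0 = sulfaphenazole-blocked wells and 1 = vehicle-only wells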
Target sequence (P11712 whole entry, looked up): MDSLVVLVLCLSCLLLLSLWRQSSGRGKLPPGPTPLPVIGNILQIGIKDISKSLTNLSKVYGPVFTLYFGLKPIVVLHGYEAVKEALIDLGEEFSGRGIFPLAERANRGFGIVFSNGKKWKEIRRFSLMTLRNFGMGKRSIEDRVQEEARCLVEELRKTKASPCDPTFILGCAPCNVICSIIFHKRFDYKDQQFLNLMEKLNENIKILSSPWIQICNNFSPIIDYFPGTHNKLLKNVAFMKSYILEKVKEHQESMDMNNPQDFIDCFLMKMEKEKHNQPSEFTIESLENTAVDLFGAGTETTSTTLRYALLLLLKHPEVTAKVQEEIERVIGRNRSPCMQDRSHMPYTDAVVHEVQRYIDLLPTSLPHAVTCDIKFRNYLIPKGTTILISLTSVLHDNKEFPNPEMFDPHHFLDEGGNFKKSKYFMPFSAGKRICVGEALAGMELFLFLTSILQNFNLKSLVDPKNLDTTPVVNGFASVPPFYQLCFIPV
CYP2C19 activ: increases human CYP2C19 enzyme activity; 96,000 tested, under 10 active; recombinant CYP2C19, luciferin-H EGE luminescence; stronger effect = higher value; 0 = fully inhibited enzyme, 1 = untreated enzyme; P33261; activation factor at 5 µM;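 active = activation factor of at least 2 at 5 µM in the primary screen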;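 note: 0 = wells with 2.5 mM tranylcypromine and 1 = vehicle-only wells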
CYP2C9 inhib: blocks human cytochrome P450 2C9. P11712. CYP2C9 Supersomes, luciferin-H conversion, luminescence. inhibition, % at 5 µM. 96,000 compounds, 20% hits;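 active = blocking of liver enzyme CYP2C9 beyond about 50% at 5 µM, limit read from the data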
* hit, by the source's call; nt = no result given. Sampled rows, rich in hits. Any-hit rate of the full collection: about 22%.

SMILES	CYP2C19 inh	Measles CPE	CYP2C9 act	CYP2C19 activ	CYP2C9 inhib
O=C(CC12CC3CC(CC(C3)C1)C2)NCC(=O)OCc1cc(=O)oc2ccc3ccccc3c12	nt	30	nt	nt	nt
CCNC(=O)CN(c1ccc(C)cc1)S(=O)(=O)c1ccccc1	39	6	0.8	0.6	19
Cc1ccc(/C=N/NS(=O)(=O)c2ccccc2)o1	nt	11	nt	nt	nt
COc1ccc(-c2nc(C#N)c(NCC3CCCO3)o2)cc1OC (configuration not stated)	67*	22	0.3	0.3	71*
O=C(Nc1ccc(S(=O)(=O)N2CCCC2)cc1)c1ccc2c(=O)n3c(nc2c1)CCCCC3	nt	10	nt	nt	nt
Cc1ccc(S(=O)(=O)Nc2nc3ccccc3nc2N2CCN(c3ccccc3F)CC2)cc1	30	5	0	0.7	100*
CCOC(=O)c1sc(SC)c(C(C)=O)c1C	4	14	0.9	1	10
Cc1cccc(OCC(=O)Nc2cccc(C(=O)Nc3ccccc3C(=O)O)c2)c1	nt	7	nt	nt	nt
CCOC(=O)C1=NN(c2ccccc2)C2(S1)SC(C(C)=O)=C(C)N2c1ccccc1 (configuration not stated)	-20	31	0.6	1.2	44
Cc1ccc(/C=C(\C#N)c2nn(-c3ccccc3)c(N)c2C#N)cc1	nt	21	nt	nt	nt
O=C(Nc1nccs1)C1CCN(S(=O)(=O)c2c(Cl)cccc2Cl)CC1	92*	13	0.6	0.1	40
CC(C)(C)C(=O)NCCn1ccc2ccccc21	97*	15	0.6	0	42
O=C(NCc1ccc2c(c1)OCO2)c1ccccn1	nt	13	nt	nt	nt
Cc1c(N(C)C(=O)c2ccc3c(c2)OCO3)c(=O)n(-c2ccccc2)n1C	nt	17	nt	nt	nt
COc1ccc(C(=O)N2c3ccccc3C(=O)OC2c2ccc3c(c2)OCO3)cc1 (configuration not stated)	83*	5	0.2	0.2	81*
O=S(=O)(NCc1cc(-c2ccccc2Cl)no1)c1ccc(Cl)cc1	93*	7	1.9	0.1	-87
c1ccc(-c2nn3c(Cn4nnc5ccccc54)nnc3s2)cc1	14	1	0.9	0.9	13
CCOc1ccc2nc(SCC(=O)c3cccs3)sc2c1	55*	5	0.7	0.4	32
CS(=O)(=O)NCCCNc1ccc(Cl)cc1[N+](=O)[O-]	66*	10	0.5	0.3	48
Cc1nc(SCC(=O)c2ccccc2)c(C#N)c(-c2ccco2)c1C(=O)NCc1ccco1	45	2	0.2	0.5	79*
Cc1ccc(N(CC(=O)NCc2ccc(F)cc2)S(=O)(=O)c2cccs2)cc1	99*	12	0.4	0	63*
COc1ccc(C2C(C#N)=C(N)N(Nc3ccccc3)C3=C2C(=O)CC(C)(C)C3)cc1C (configuration not stated)	17	13	1	0.8	2
Cn1c(=O)[nH]c(=O)c2c1nc(N1CCCCCC1)n2CC(N)=O	nt	11	nt	nt	nt
O=C(CSc1nnc(-c2ccccn2)n1Cc1ccco1)c1ccc(Cl)cc1	27	6	0.3	0.7	71*
CCCCCOC(=O)CC(C(=O)OCCCCC)N1CCCCC1 (configuration not stated)	nt	11	nt	nt	nt
SMILES	CYP2C19 inh	Measles CPE	CYP2C9 act	CYP2C19 activ	CYP2C9 inhib
O=C1OCC2=C1C(c1ccc3c(c1)OCO3)Sc1ccccc1N2 (configuration not stated)	96*	17	0.3	0	70*
CCNS(=O)(=O)c1ccc(NS(=O)(=O)c2cc(C)ccc2C)cc1	64*	15	0	0.4	97*
CCc1nccn1S(=O)(=O)c1cc(Br)ccc1OC	97*	1	1.1	0	-14
Cc1ccc(Cl)cc1-c1ccc(C=Nc2ccc(N3CCOCC3)cc2)o1	nt	60*	nt	nt	nt
C=CCn1c(CSCc2ccc(C)cc2)nnc1SCC(=O)NCc1ccccc1	80*	-1	0.2	0.2	79*
CCn1cc(C(=O)NCCCN2CCC(C)CC2)c(=O)c2cc(S(=O)(=O)N3CCCC3)ccc21	-5	3	0.9	1	14
COc1ccc(NS(=O)(=O)c2ccc(S(=O)(=O)N3CCCC3)cc2)cc1Cl	98*	14	0	0	97*
Cc1cc(C(=O)CN2C(=O)NC3(CCCc4ccccc43)C2=O)c(C)n1Cc1ccco1 (configuration not stated)	27	10	0.3	0.7	74*
COc1ccc(OC)c(NC(=O)COC(=O)c2ccc(S(=O)(=O)N3CCOCC3)cc2)c1	8	3	0.9	0.9	6
Cc1nccn1S(=O)(=O)c1cc([N+](=O)[O-])ccc1Cl	nt	3	nt	nt	nt
CCOC(=O)c1ccc(NCc2nc3ccccc3[nH]2)cc1	15	6	0.3	0.9	65*
COC(=O)C1C(=O)NC(SC)=C(C#N)C1c1ccccc1 (configuration not stated)	29	8	0.8	0.7	16
O=C(CN(Cc1cccs1)C(=O)CCC(=O)Nc1nccs1)NCc1ccccc1	78*	6	0.4	0.2	64*
COc1ccc(-c2nnn(Cc3nn[nH]n3)n2)cc1OC	20	18	0.4	0.8	58*
O=C(COc1cccc2ccccc12)N/N=C/c1ccc(Sc2nc3ccccc3s2)o1	18	4	0.7	0.8	29
COC(=O)CN(c1cc(Cl)ccc1OC)S(=O)(=O)c1ccc(OC)c(OC)c1	nt	2	nt	nt	nt
COc1ccc(NS(=O)(=O)c2ccc(O)c(C(=O)OCC(=O)N3CC(C)OC(C)C3)c2)cc1 (configuration not stated)	71*	2	0.2	0.3	82*
COCCn1c(SCC(=O)N2CCCc3ccccc32)nnc1-c1ccoc1C	nt	9	nt	nt	nt
O=C(CSc1nnc(-c2ccc3c(c2)OCCO3)o1)NC1CCCCC1	-7	nt	1.1	1.1	-11
C=CCOc1c(OC)cc(Cl)cc1C1NC(=O)NC(C)=C1C(C)=O (configuration not stated)	-3	12	1.1	1	-6
N#CC1=C(N)Oc2n[nH]c(-c3cccs3)c2C1c1cccs1 (configuration not stated)	4	14	0.8	1	15
Cc1cc(-c2c(C)[nH]n(-c3ccccc3)c2=O)n(-c2ccccc2)n1	1	7	0.2	1	81*
CCN(CC)C(=O)/C(=C/c1ccc2c(c1)OCO2)NC(=O)c1ccc(Br)cc1	nt	5	nt	nt	nt
COc1ccc(CCNC(C)=O)cc1	-5	14	1.1	1	-11
CN(C)c1ccc(CNC(=O)c2ccc(CNc3c(N4CCCCC4)c(=O)c3=O)cc2)cc1	7	9	0.9	0.9	6
CCn1c(SCC(N)=O)nnc1-c1ccco1	-21	6	1.3	1.2	-34
COc1ccc(-c2nc(N3CCOCC3)nc3n[nH]c(N)c23)cc1	6	28*	1	0.9	-4
[O-][n+]1ccc(C2CC2)cc1	-7	11	1.1	1.1	-6
